From PubChem
CHX counter: counter-screen hit for Shiga toxin inhibitors, cycloheximide. max response, %. hit rate 12% among 300,000. cell reporter, cycloheximide protein synthesis inhibition counterscreen. AID 2314; in the data active = max response mostly above about 13%, no sharp cut-off; inactive = mostly below about 14%; also: read at 38.3 µM for the half of the compounds with a filed dose; 0% is about no effect
HCV inhibitor: blocks hepatitis C virus | Huh7.5.1 HCVcc-Cre infection, luciferase reporter, 44 h | Potency, µM (top dose mostly 41.8 µM), without a hit: at the top dose activity change, negative = inhibition, usual class: inhibitors | hit rate 3.4% among 340,000; active = well fitted inhibition curve with a large enough effect; inconclusive = small, poorly fitted or top-dose-only effect, or another doubt; inactive = no such curve, though single readings can be large or run the other way; also: potency is read from the fitted curve at half-maximal effect; % is scaled to controls: 0 for no effect and ±100 for the full control effect
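Compounds are dispensed onto cells plated 4 h earlier at 1,000 per well, with HCVcc-Cre virus (about 0.5 moi) added next. Following 44 h of culture, luminescent signal is measured for 15 sec after 15 min with substrate at room temperature.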
MARV entry inh: blocks Marburg virus binding to or entry into cells. Marburg virus pseudotyped entry inhibition, cell reporter. hit rate 1.8% among 300,000. Potency, µM (top dose mostly 37.8 µM), without a hit: at the top dose activity change, negative = inhibition, usual class: inhibitors; calls by dose curve; tested in HEK293 cells; also: potency is read from the fitted curve at half-maximal effect; % is scaled to controls: 0 for no effect and ±100 for the full control effect
Shiga toxin inh: blocks Shiga toxin action in Vero cells; hit rate 9.2% among 290,000; inhibition, % at 38.7 µM; AID 2315; Vero cells, Shiga toxin protein synthesis inhibition reporter; in the data active = inhibition mostly above about 28%, no sharp cut-off; inactive = mostly below about 43%; also: 0% is about no effect
Lassa entry inh: Lassa virus entry inhibition | Lassa virus pseudotype entry inhibition, cell reporter | Potency, µM (series often up to 37.9 µM), for inactives: top-dose activity change, negative = inhibition, hits mostly inhibitors | hit rate 1.2% among 300,000 | AID 540256; calls by dose curve; tested in HEK293 cells; also: potency is read from the fitted curve at half-maximal effect; % is scaled to controls: 0 for no effect and ±100 for the full control effect; nearly all actives have a fitted effect of over 50% in size
FMDV antiviral: blocks foot and mouth disease virus. hit rate 1.2% among 410,000. FMDV antiviral cell-based qHTS. Potency, µM (series often up to 57.9 µM), without a hit: top-dose activity change, negative = inhibition, hits mostly inhibitors; calls by dose curve; tested in HEK293T cells; also: read-out not given here; potency is read from the fitted curve at half-maximal effect; % is scaled to controls: 0 for no effect and ±100 for the full control effect; nearly all actives have a fitted effect of over 45% in size
The depositor's hits bear a star; ? = inconclusive; · = not tested or not shown; + = active, no number; [ ] = remark or other dose. Only some compounds are listed: those with a hit (about 13% of all), similar ones and a draw of the others.

SMILES	CHX counter	HCV inhibitor	MARV entry inh	Shiga toxin inh	Lassa entry inh	FMDV antiviral
Cn1c(=O)c2c(nc(Oc3ccc4c(c3)OCO4)n2Cc2ccc(F)cc2)n(C)c1=O	-1	13%	18%	-8	-22%	-4%
Cc1ccc(NC(=O)c2cc(-c3cc(Cl)ccc3O)n[nH]2)cc1C	-5	12%	·	-6	·	17%
CN1C(=O)c2cccc(NCCCCCCN3C(=O)c4ccccc4C3=O)c2C1=O	-4	6%	15%	15	-2%	13µM*
Cc1ccc(S(=O)(=O)N2CCN(CC(O)CN3CCOCC3)CC2)cc1 (configuration not stated)	·	4%	·	·	·	?
Cc1cccc(NC(=O)c2cc(-c3c(C)cc(C)cc3O)n[nH]2)c1	28	-17%	10%[46.1 µM]	51*	7%[46.1 µM]	26%
O=C(O)c1ccccc1-c1ccccc1C(=O)Nc1ccc2c(c1)C(O)c1ccccc1-2 (configuration not stated)	·	·	·	·	·	-23%
Cc1cc(C)nc(N/N=C/c2ccc3c(c2)OCCO3)n1	25*	-4%	-3%[46.1 µM]	59*	-10%[46.1 µM]	17%
Cc1cccc(Nc2ccc([N+](=O)[O-])cc2C(=O)O)c1	28*	5%	?	-7	8%	25%
C/C(=N\NC(=O)c1cc(C)nc2ccccc12)c1ccccn1	·	2.8µM*	·	·	·	-26%
COc1ccc(CN(CCNC(=O)CCCCC(=O)NCCN(Cc2ccc(OC)cc2)C(C)C)C(C)C)cc1	·	11µM*	·	·	·	-13%
CCCCn1c2ccc(F)cc2c2nnc(SCCN3CCCCC3)nc21	-1	?	17%[46.1 µM]	-7	-13%[46.1 µM]	?
Cc1sc2ncnc(N3CCC(C(=O)Nc4ccc(Br)cc4Br)CC3)c2c1C	·	?	11µM*	·	?	20µM*
CCOc1ccc(NC(=S)Nc2cccc3ccccc23)cc1	72*	-6%	1%[46.1 µM]	89*	8%[46.1 µM]	30%
CCC(OC(=O)c1ccco1)C(=O)NCc1ccc(OC)cc1 (configuration not stated)	-5	7%	-1%[46.1 µM]	-5	-19%[46.1 µM]	2%
CC(=O)Nc1ccc(CN(C)c2c(C)nc3ccc(C(=O)NCCc4ccccn4)cn23)cc1	·	·	·	·	·	-16%
CCc1nnc(NC(=O)c2ccncc2)s1	-4	-8%	13%	12	27%	26%
CC(C(=O)Nc1ccccc1C(=O)N1CCOCC1)N(c1ccc(Cl)cc1)S(C)(=O)=O (configuration not stated)	-2	3%	11%[14.2 µM]	11	6%	-11%
CCOc1ccc(OCC)c(NC(=O)CN2CCN(c3cccc(C)c3)C(C)C2)c1 (configuration not stated)	-2	8.9µM*	?	-10	?	?
O=C(O)CC/C(=N\Nc1ccc(Cl)cc1)c1cccs1	11	16%	10%[46.1 µM]	4	-10%[46.1 µM]	-21%
COC(=O)c1ccc(OCC(=O)NC2CCCCCC2)cc1	25	-10%	·	39*	·	-7%
O=C(Cn1nnc(-c2ccccc2F)n1)N1CCCCC1	35*	-22%	·	50*	·	35%
CCc1nccn1CCC(=O)N1CCCC(N2CCN(c3cccc(Cl)c3)CC2)C1 (configuration not stated)	31*	?	·	49*	·	33%
CCOC(=O)N1CCN(CCCc2ccccc2)CC1	3	9%	-3%	28	-9%	9%
CSc1ncccc1C(=O)NC1CCCc2c1cnn2-c1ccc(C)c(C)c1 (configuration not stated)	9	8.9µM*	?	-3	0%	28µM*
Cn1c(SCc2ccccn2)nnc1-c1ccccc1	36*	24%	20%[46.1 µM]	103*	5%[46.1 µM]	18%
SMILES	CHX counter	HCV inhibitor	MARV entry inh	Shiga toxin inh	Lassa entry inh	FMDV antiviral
COCCCNC(=O)CSc1nc2ccccc2c(=O)n1CCCC(=O)NCC1CCCO1 (configuration not stated)	-4	-3%	?	-9	4%	-5%
Cc1ccccc1NC(=O)CSc1nnc2ccc(-c3ccncc3)nn12	·	0%	-17%[46.1 µM]	·	17%	1%
Cc1cc2sc(NC(=O)c3ccco3)nc2cc1Cl	71*	-8%	?	79*	?	8%
COc1ccccc1N1C(=O)CC1(C#N)c1ccc(OCc2ccccc2)cc1 (configuration not stated)	-4	-4%	?	10	?	-26%
CN1CCN(c2ccc(NC(=O)COc3ccccc3[N+](=O)[O-])cc2)CC1	7	4%	?	22	0%	-4%
O=C(Nc1ccc2nc[nH]c2c1)c1ccco1	30*	2%	17%	71*	17%	50%
O=C(OCC(=O)c1c[nH]c2ccccc12)c1ccc(OC(F)F)cc1	·	·	·	·	·	-13%
O=C(CCc1ccccc1)N1CCCN(C(=O)CCc2ccccc2)CC1	-2	6%	10%	1	?	-20%
CCOC(=O)c1c(NC2OC(=O)c3c2ccc(OC)c3OC)sc(C(=O)OC(C)(C)C)c1C (configuration not stated)	31*	?	14%	+	-7%	-38%
CCOC(=O)C1=C(NC(=S)NC(=O)c2ccccc2)c2ccccc2CC12CCCC2	1	?	3.7µM*	-10	2.6µM*	?
O=C(Nc1ccc(Cl)cc1Cl)NC1CCCC1	12	0%	17%[46.1 µM]	34	-18%[46.1 µM]	13%
CCOc1ccc(OCC)c(-n2cnnn2)c1	·	·	9%[46.1 µM]	·	-9%[46.1 µM]	1%
CCCn1c2c(c(O)c(C(=O)Nc3ccccc3)c1=O)CCCC2	1	10µM*	4%	-6	-8%	6%
CC(C)c1ccc(OCC(=O)NC2CCCC2)cc1	34*	10%	·	63*	·	6%
CC(C)(C)NC(=O)C(OC(=O)c1cccs1)c1ccc(F)cc1 (configuration not stated)	9	4%	·	-8	·	6%
Cc1ccc(NC(=O)CCn2c(=S)oc3ccccc32)cc1	-3	-22%	6%[46.1 µM]	-10	?	-3%
O=C(Nc1nc2ccccc2n1CCN1CCOCC1)c1ccc(Cl)cc1	12*	-35%	?	50*	?	-6%
O=C(COC(=O)CCc1nc2ccccc2c(=O)[nH]1)NC1CCS(=O)(=O)C1 (configuration not stated)	34*	13%	·	26	·	-5%
COC(=O)c1cc(S(=O)(=O)Nc2cccc(C)c2C)cn1C	-2	?	·	-2	·	?
CCCCCCC[N+](CC)(CC)CCCCc1ccc(Cl)cc1	·	?	·	·	·	18µM*
C/C(CC(=O)Nc1cc(Cl)ccc1Cl)=N\NC(=O)COc1cccc(C)c1	-4	-16%	-14%	16	1%	35%
Nc1nc(SCC(=O)Nc2ccccc2Sc2ccccc2)n[nH]1	6	-7%	-4%	16	-19%	-19%
C/C(=N\NC(=O)c1ccc2c(c1)OCO2)c1ccc(C(=O)O)s1	31*	6%	0%[46.1 µM]	54*	-19%	16%
CC1CCCCC12NC(=O)N(CC(=O)OCc1ccccc1Cl)C2=O (configuration not stated)	·	-8%	-15%	·	-18%[46.1 µM]	?
Cc1ccccc1C(=O)N1CCC(C(=O)Nc2nc3ccc(F)cc3s2)CC1	·	?	-4%	·	-9%	?
